Measured values: the supplement of paper PMC3334620
Whole data set: some 33,000 sequences, median “E-score (-0.5 to 0.5)” near -0.012, cut for the highest 2% near 0.27. Many of the other results were omitted from the sample, so the highest values are more common in it than they were.

biological target: T1, Vhr1 (UniProt P40522); test: PBM E-score (8-mer binding enrichment) (E-score (-0.5 to 0.5)); higher = stronger / more preferred TF binding; conditions: protein concentration: 200 nM; construct: GST-full length
T1 sequence: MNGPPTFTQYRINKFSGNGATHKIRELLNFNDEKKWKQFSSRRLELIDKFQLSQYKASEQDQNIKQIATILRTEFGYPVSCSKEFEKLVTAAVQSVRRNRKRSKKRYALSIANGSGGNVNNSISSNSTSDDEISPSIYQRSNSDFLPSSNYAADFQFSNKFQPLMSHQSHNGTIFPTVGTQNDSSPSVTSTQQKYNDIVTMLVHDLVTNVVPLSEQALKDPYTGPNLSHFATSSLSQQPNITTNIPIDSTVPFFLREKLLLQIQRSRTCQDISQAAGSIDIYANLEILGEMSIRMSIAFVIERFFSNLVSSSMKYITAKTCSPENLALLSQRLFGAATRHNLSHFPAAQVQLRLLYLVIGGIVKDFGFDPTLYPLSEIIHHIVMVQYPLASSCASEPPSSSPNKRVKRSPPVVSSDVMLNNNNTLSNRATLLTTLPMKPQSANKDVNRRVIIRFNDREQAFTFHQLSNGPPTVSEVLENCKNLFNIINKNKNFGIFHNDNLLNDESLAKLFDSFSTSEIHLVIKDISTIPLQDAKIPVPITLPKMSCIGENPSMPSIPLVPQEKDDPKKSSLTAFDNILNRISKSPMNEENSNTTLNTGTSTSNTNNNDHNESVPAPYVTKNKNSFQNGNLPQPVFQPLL
Outline: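 For each ungapped eight-base word taken together with its reverse complement, the Universal PBM Analysis Suite assigned an E-score. Binding data came from GST-tagged yeast transcription factors, applied at about 100-200 nM, on universal all-10-mer Agilent arrays made double-stranded by primer extension. Fluorescent anti-GST marked bound protein, and scans were normalised with masliner.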

Sequence | PBM E-score
AACCCCTA | -0.0392
GCTCCTCA | -0.363
ATGAGTGC | 0.0758
CGTACTAA | 0.153
ATGGCTCG | 0.231
CTTTAACC | -0.127
ACAGCTCC | 0.0267
ACCCGATG | 0.137
TAATCGTA | 0.114
AGGTTCAA | 0.0239
AGTGGGAC | 0.0716
AACGACTT | -0.216
CGATTTTA | -0.0769
CAAGATAA | 0.0275
ACTCTTAA | -0.233
CACTCACA | 0.264
CTACCTCC | 0.241
ATCACTCA | 0.234
ATTACTCC | 0.0722
CAAGAGTA | 0.167
CACCATGA | 0.143
AACAGTCA | 0.192
AGTCGGCG | 0.293
CTGATTGA | 0.177
GGTCGAAC | 0.00191
CGTGAAAC | -0.243

Sequence | PBM E-score
ATGATTGC | 0.345
ACAGGGTC | 0.133
GTTCAAAC | -0.0829
TAGAGTAA | -0.082
CAGTCAAA | -0.0678
AACAGCTC | 0.0178
CTGATCGA | 0.0718
CCGCGAAG | 0.039
GACGTTAC | -0.062
TACTCACA | 0.285
GACTCGCC | 0.276
CAGAAGAG | -0.189
GAATCACA | 0.341
GACGACTC | 0.358
GCTTGCAA | 0.0649
GACTATCA | 0.0818
GCGCGCGC | 0.379
ATGGAGTG | -0.0367
GGCAGACA | -0.0678
GATCCATC | 0.194
AATATATG | 0.19
TGTCATAA | -0.0558
CACAGTCA | 0.244
GGGAACCA | 0.176
CCAAAAGA | -0.201
CAGAGTGA | 0.0508

Sequence | PBM E-score
CTCACCAA | 0.265
CCACTCGA | 0.0905
GACCCACC | 0.224
AAGTCATA | 0.316
AACTCGCA | -0.0141
CTATGATC | 0.112
TAACCTAA | -0.187
CCTCATAC | -0.119
CTACGCCC | 0.0207
CAACCTTC | -0.171
CGAGTCAG | 0.429
GAATCAGC | 0.307
CAGTCACA | 0.348
GTCGCGAA | 0.0553
AGCAAATA | -0.0751
ACAATATC | 0.0645
ACTACAAC | 0.212
ATGAGATA | 0.134
GAACAATC | -0.0437
CGGTCACA | 0.0193
GGTCACAA | 0.0224
CACCAGAC | 0.309
CCACCAAA | 0.0455
CTGAGATA | -0.128
CAATCATC | 0.284
ACACGGAA | -0.0284

Sequence | PBM E-score
ATCGACGG | 0.0804
AACCGCGT | 0.0481
CAGTACCC | 0.103
AATTAGTC | 0.29
AACGAATC | 0.125
AAGATTAC | -0.0671
CGGTCGAC | 0.0782
CGCGTACG | 0.0931
AGTCATCA | 0.439
CTGGCAAG | -0.21
ATCATGGA | 0.22
GCACTGAC | 0.0316
TAATCACA | 0.222
ATAGCATG | -0.034
CGATCCCG | 0.0117
GGTGACCA | -0.0328
ATCGTCTA | 0.0131
TCGTCGCA | 0.111
ATGATTCG | 0.412
ATGCATAG | 0.013
AGTAATCA | 0.303
AACTGGCT | -0.204
ATCATGCG | 0.283
TATGATGA | 0.286
ACGTCCAT | -0.123
GGCGGGAA | -0.0569

Sequence | PBM E-score
ACTTCTTC | -0.00857
AGTCACGG | 0.417
ACCTTGCG | -0.0156
ACCTGACT | 0.374
CCTATGAC | 0.0237
ATGGGTGC | 0.0292
TGCGCGCA | 0.29
GGCGCGAA | 0.0599
AAGACTCC | 0.158
ATGATTTG | 0.172
GATTCACA | 0.326
AAGTCGCA | 0.173
CTCACTCA | 0.0981
CGAGTTCC | 0.0292
CTAATGAA | 0.0817
CGGGAGTC | 0.386
GACGACTA | 0.162
GGCAAGCA | -0.224
CCATAGTC | 0.225
AATCACTG | 0.374
GATATGCA | -0.0288
TACCGTCA | -0.0775
TATCATCA | 0.147
